# Values joined by “and” are separate entries in the source; they are usually repeats but may differ in a detail not shown here. Equal values may be shown once. Inconclusive results are not listed. Active and inactive are the calls of the source. Unless noted, how the calls were made is not given here.
# What was measured:
# [1] = tested on: Aerobactin synthetase IucA (Klebsiella pneumoniae); assay: IucA aerobactin synthetase inhibitors, biochemical, Tocris library, absorbance (AID 1345561); details: purified IucA enzyme assay, absorbance (OD) read-out; stronger effect = lower value;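 tested at 8 µM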;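 further: 100% = enzyme without compound and 0% = no enzyme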
# [2] = hESC survival regulators, cell-based (AID 493140); details: human embryonic stem cell survival screen; stronger effect = higher value;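 further: cells exposed to compounds for four days before counting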
# [3] = differential killing of epithelial or mesenchymal cells, primary screen, imaging, PC-3E GFP, TEM4-18 mCherry, co-culture (AID 1345086;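 active means compounds killing one labelled cell type while sparing the other, by normalised counts and ratio limits, not self-fluorescent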;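 on all read-outs here: cells exposed to compound for 72 h before imaging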;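 on red/green cell ratio (normalised): normalised mesenchymal count divided by normalised epithelial count so high means epithelial killing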); details: imaging cell counts, at 1 µM; for red/green cell ratio (normalised): actives lie on both sides, counts scaled to control wells, 1 = unselective
# [4] = biological target: NAD(+) hydrolase SARM1 (Homo sapiens) (UniProt Q6SZW1); assay: SARM1 TIR NADase inhibitors, cell lysate, NAD-Glo luminescence (AID 1508614;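 active means compound whose remaining NAD level is above about 45 nM, limit read from the data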); details: SAM-TIR HEK293T lysate NADase, at 1 µM, stronger effect = higher value
# NAD(+) hydrolase SARM1 (Homo sapiens), sequence (Q6SZW1 whole entry, looked up): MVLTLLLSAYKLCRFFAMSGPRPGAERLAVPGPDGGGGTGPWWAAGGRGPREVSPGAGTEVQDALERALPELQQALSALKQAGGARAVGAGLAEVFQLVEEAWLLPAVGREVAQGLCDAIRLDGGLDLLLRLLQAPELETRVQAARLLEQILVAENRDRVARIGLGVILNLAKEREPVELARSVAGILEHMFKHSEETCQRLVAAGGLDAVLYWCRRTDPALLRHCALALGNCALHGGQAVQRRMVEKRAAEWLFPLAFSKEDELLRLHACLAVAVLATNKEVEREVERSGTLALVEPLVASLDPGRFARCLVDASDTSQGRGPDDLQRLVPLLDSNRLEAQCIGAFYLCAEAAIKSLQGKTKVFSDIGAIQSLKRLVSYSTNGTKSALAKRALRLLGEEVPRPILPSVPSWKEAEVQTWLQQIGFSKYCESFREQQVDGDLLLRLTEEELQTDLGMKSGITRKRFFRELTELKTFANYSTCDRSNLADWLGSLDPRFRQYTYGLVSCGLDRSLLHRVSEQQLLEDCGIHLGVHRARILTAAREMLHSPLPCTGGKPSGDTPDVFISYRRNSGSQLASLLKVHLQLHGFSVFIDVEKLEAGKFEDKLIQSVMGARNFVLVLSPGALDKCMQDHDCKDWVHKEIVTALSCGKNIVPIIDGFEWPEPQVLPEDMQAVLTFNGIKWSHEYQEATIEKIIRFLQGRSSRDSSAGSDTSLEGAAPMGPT
# [5] = growth inhibition of DIPG glioma cells, dose response, cell-based, SU-DIPG-XVII, MIPE5.0, CellTiter-Glo, qHTS (AID 1347060; cut-off not given, nearly all actives have AC50 up to about 26 µM); details: SU-DIPG-XVII viability, CellTiter-Glo ATP luminescence
# [6] = growth inhibition of DIPG glioma cells, dose response, cell-based, JHH-DIPG-1, MIPE4.0, CellTiter-Glo, qHTS (AID 1347062; cut-off not given, nearly all actives have AC50 up to about 27 µM;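 on AC50: cells exposed to compound for two days before readout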); details: JHH-DIPG-1 viability, CellTiter-Glo ATP luminescence
# [7] = SU-DIPG-XXV glioma cell viability, MIPE5.0 library, qHTS (AID 1347068; cut-off not given, nearly all actives have IC50 up to about 30 µM)
# [8] = circadian clock period modulators, cell-based, LOPAC library, luminescence reporter (AID 2774); details: circadian reporter cells, at 7 µM, actives lie on both sides;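 further: values are relative to mean of DMSO wells on each plate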
# [9] = tested on: Hepatitis C virus NS3 helicase; assay: HCV NS3 helicase inhibitors, primary screen, biochemical, fluorescence polarization, LOPAC1280 library (AID 687035; in the data active means inhibition above about 37%); details: Purified HCV NS3 helicase, Cy5-dT15 ssDNA binding fluorescence polarization; stronger effect = higher value; concentration not given here
# [10] = Cy5 fluorescence quenching or enhancement artefacts, artefact control for HCV NS3 helicase inhibitor project, biochemical, LOPAC1280 (AID 687037); details: Cy5-DNA-NS3h complex fluorescence interference counterscreen
# [11] = phospholipid biosynthesis inhibitors in animal cells, primary screen, cell-based, LOPAC library, screen 4 (AID 1347384); details: phospholipid biosynthesis inhibition screen, at 10 µM
# [12] = measured here: epithelial PC-3E GFP cell survival
# [13] = measured here: mesenchymal TEM4-18 mCherry cell survival
smiles,measurement,setting,value
Cc1sc(N)c(C(=O)c2cccc(C(F)(F)F)c2)c1C,remaining activity,[1],120% (inactive)
CO/N=C(/C(=O)N[C@@H]1C(=O)N2C(C(=O)O)=C(COC(N)=O)CS[C@H]12)c1ccco1,survival,[2],3.92 (inactive)
Cc1c(O)c(=O)ccn1C,red/green cell ratio (normalised),[3],0.89 (inactive)
same,normalised cell number,[3]; [12],1.06
same,normalised cell number,[3]; [13],0.95
same,remaining NAD,[4],10 nM (inactive)
CS(=O)(=O)c1ccc(-c2cc(Br)sc2-c2ccc(F)cc2)cc1,remaining activity,[1],111% (inactive)
CCCCC[C@H](O)/C=C/[C@H]1[C@H](O)CC(=O)[C@@H]1CCCCCCC(=O)O,survival,[2],35.2 (inactive) and 136 (inactive)
same,remaining activity,[1],115% (inactive)
same,outcome,[5],inactive
same,outcome,[6],inactive
same,outcome,[7],inactive
CN1CCN(c2nc3cc(C(F)(F)F)ccc3n3cccc23)CC1,period change,[8],-0.085 h (inactive)
same,inhibition,[9],-3% (inactive)
same,fluorescence ratio (interference),[10],1 (inactive)
same,outcome,[11],inactive
CC[C@]1(O)CC2CN(CCc3c([nH]c4ccccc34)[C@@](C(=O)OC)(c3cc4c(cc3OC)N(C=O)[C@H]3[C@@](O)(C(=O)OC)[C@H](OC(C)=O)[C@]5(CC)C=CCN6CC[C@]43[C@@H]65)C2)C1 (stereo partly drawn),red/green cell ratio (normalised),[3],0.69 (inactive)
same,normalised cell number,[3]; [12],0.19
same,normalised cell number,[3]; [13],0.13
COCC1=C(C(=O)OC(C)OC(=O)OC(C)C)N2C(=O)[C@@H](NC(=O)/C(=N\OC)c3csc(N)n3)[C@H]2SC1 (stereo partly drawn),remaining NAD,[4],10 nM (inactive)
CN1[C@@H](CC(=O)c2ccccc2)CCC[C@H]1C[C@H](O)c1ccccc1,period change,[8],-0.145 h (inactive)
same,survival,[2],11.3 (inactive)
same,inhibition,[9],0% (inactive)
same,fluorescence ratio (interference),[10],1 (inactive)
same,remaining activity,[1],122% (inactive)
same,outcome,[11],inactive
CC[C@]1(O)CC2CN(CCc3c([nH]c4ccccc34)[C@@](C(=O)OC)(c3cc4c(cc3OC)N(C)[C@H]3[C@@](O)(C(N)=O)[C@H](O)[C@]5(CC)C=CCN6CC[C@]43[C@@H]65)C2)C1 (stereo partly drawn),AC50,[6],0.0469 µM (active)
Nc1nc2ccc(Cl)cc2c2nc(-c3ccco3)nn12,period change,[8],0.275 h (inactive)
same,inhibition,[9],-2% (inactive)
same,fluorescence ratio (interference),[10],1 (inactive)
same,remaining activity,[1],120% (inactive)
same,outcome,[11],inactive
CC(=O)N1CCN(c2ccc(OC[C@H]3CO[C@](Cn4ccnc4)(c4ccc(Cl)cc4Cl)O3)cc2)CC1,period change,[8],-0.195 h (inactive)
same,survival,[2],3.25 (inactive)
same,inhibition,[9],-5% (inactive)
same,fluorescence ratio (interference),[10],1 (inactive)
same,remaining activity,[1],114% (inactive)
same,outcome,[5],inactive
same,AC50,[6],23.5 µM (active)
same,outcome,[11],inactive
CC(=O)SCC(Cc1ccccc1)C(=O)NCC(=O)OCc1ccccc1 (stereo not drawn),survival,[2],6.5 (inactive)
same,outcome,[5],inactive
same,AC50,[6],0.469 µM (active)
same,outcome,[7],inactive
same,remaining NAD,[4],10 nM (inactive)
COc1cccc2c1C(=O)c1c(O)c3c(c(O)c1C2=O)C[C@@](O)(C(C)=O)C[C@@H]3OC1CC(N)C(O)C(C)O1 (stereo partly drawn),survival,[2],2.17 (inactive)
same,remaining activity,[1],110% (inactive)
CN1CCN2c3ncccc3Cc3ccccc3C2C1 (stereo not drawn),remaining activity,[1],106% (inactive)
same,outcome,[5],inactive
same,outcome,[6],inactive
same,outcome,[7],inactive
C#C[C@]1(O)CC[C@H]2[C@@H]3CCC4=Cc5oncc5CC4(C)[C@H]3CCC21C (stereo partly drawn),period change,[8],0.035 h (inactive)
same,inhibition,[9],0% (inactive)
same,fluorescence ratio (interference),[10],1 (inactive)
same,outcome,[11],inactive
CC12CCC3C(CC3(C)C)C3(C1)OC(=O)CC(C(=O)O)C3CC2 (stereo not drawn),red/green cell ratio (normalised),[3],0.86 (inactive)
same,normalised cell number,[3]; [12],1.03
same,normalised cell number,[3]; [13],0.88

# From PubChem BioAssay
